High-throughput results deposited in PubChem BioAssay by National Center for Advancing Translational Sciences (NCATS).
Most compounds without a hit are left out; they make up all but 1.4% or so of the library.
GRP78 ERSR act – qHTS for Inducers of the Endoplasmic Reticulum Stress Response (ERSR) in Human Glioma: qHTS | U87-MG GRP78 promoter luciferase reporter, 16 h | Potency, µM, for the others: at the highest dose activation, most hits filed as activators | hit rate 0.02% among 420,000 | AID 602332, 2012; further: potency means the concentration at half of the fitted maximal effect; series mostly up to about 76 µM; % of control where 0% means no effect; nearly all actives have a fitted effect of over 35% in size
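Stably transfected U87-MG human glioma cells carrying a GRP78-based luminescent sensor were seeded at 1000 cells/well, pin-dosed with compounds and incubated 16 h. Luciferase reagent was then added, and end-point luminescence was read after 10 min at room temperature.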
KCNH2 3.1 inh – qHTS for Inhibitors of KCHN2 3.1: Mutant qHTS | Potassium voltage-gated channel subfamily H member 2, brain isoform KCNH2 3.1 (human) | U2OS KCNH2 3.1, thallium flux FluxOr; hits give low values | activity change, % (tested at about 1.8 µM) | hit rate 0.95% among 340,000 | AID 720553, 2013;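 active means maximum activity change below -70%; inconclusive means maximum activity change from -70% to -50%; inactive means maximum activity change above -50%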;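 further: thallium influx rate constant from kinetic fluorescence after stimulation buffer; on the % scale 0 is the no-effect control and ±100 the full control effect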
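FluxOr-based Tl+ influx in U2OS cells transduced with KCNH2 3.1 virus; rate constants normalized to DMSO controls.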
RXFP1 antagonist – qHTS Assay for Antagonists of the Relaxin Receptor RXFP1; AID 1259400, 2018; HEK293-RXFP1, relaxin-stimulated cAMP HTRF, 30 min; hits give low values; hit rate 0.59% among 350,000; activity change, negative = inhibition, % at 57.5 µM; Relaxin receptor 1 (Homo sapiens), Q9HBX9;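 active means activity change of -60% or lower, but not beyond a set lower limit; inconclusive means change between -60% and -40%, or beyond the set limit; inactive means change above -40%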; further: on the % scale 0 is the no-effect control and ±100 the full control effect
RXFP1 ag – qHTS Assay for Agonists of the Relaxin Receptor RXFP1. Relaxin receptor 1 (Homo sapiens), Q9HBX9. HEK293T-RXFP1 cAMP TR-FRET, 30 min; response scale: percent of porcine relaxin response, buffer zero. Potency, µM (top dose mostly 57.5 µM), for the others: at the top dose activation, actives largely listed as activators. hit rate 0.3% among 370,000; further: potency means the concentration at half of the fitted maximal effect; on the % scale 0 is the no-effect control and ±100 the full control effect; nearly all actives have a fitted effect of over 60% in size
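Agonist response is measured as cAMP accumulation in an RXFP1-transfected HEK293T line under PDE4 inhibition. Values are scaled between buffer-only and 29 nM porcine relaxin, and EC50s come from standard Hill equation fits.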
PTHR1 ag – qHTS for PTHR1 Agonists: Primary Screen; HEK293 GP2 PTHR1 cells, GloSensor cAMP luminescence, 1 h; hit rate 0.075% among 410,000; Potency, µM (titrated, usually from 115 µM), inactives show at the highest dose activation, hits mostly activators; Parathyroid hormone/parathyroid hormone-related peptide receptor (Homo sapiens), Q03431; further: potency means the concentration at half of the fitted maximal effect; nearly all actives have a fitted effect of over 55% in size
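HEK-293-derived GP2 cells expressing PTHR1 and a GloSensor cAMP reporter, 3,000/well, plated overnight, given luciferin plus IBMX (each 0.5 mM as added) for 1 h at 37 °C, then compound for 1 h at 37 °C. Luminescence was read after 15 min at room temperature.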
KCNH2 WT inh – qHTS for Inhibitors of KCHN2 3.1: Wildtype qHTS | hit rate 0.37% among 340,000 | Voltage-gated inwardly rectifying potassium channel KCNH2 (Homo sapiens), Q12809 | AID 720551, 2013 | activity change, % at 1.84 µM | U2OS, BacMam KCNH2, thallium flux FluxOr; hits give low values;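 active means maximum activity change below -70%; inconclusive means maximum activity change between -70% and -50%; inactive means maximum activity change above -50%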; further: on the % scale 0 is the no-effect control and ±100 the full control effect
Target sequence (Q12809 whole entry, looked up): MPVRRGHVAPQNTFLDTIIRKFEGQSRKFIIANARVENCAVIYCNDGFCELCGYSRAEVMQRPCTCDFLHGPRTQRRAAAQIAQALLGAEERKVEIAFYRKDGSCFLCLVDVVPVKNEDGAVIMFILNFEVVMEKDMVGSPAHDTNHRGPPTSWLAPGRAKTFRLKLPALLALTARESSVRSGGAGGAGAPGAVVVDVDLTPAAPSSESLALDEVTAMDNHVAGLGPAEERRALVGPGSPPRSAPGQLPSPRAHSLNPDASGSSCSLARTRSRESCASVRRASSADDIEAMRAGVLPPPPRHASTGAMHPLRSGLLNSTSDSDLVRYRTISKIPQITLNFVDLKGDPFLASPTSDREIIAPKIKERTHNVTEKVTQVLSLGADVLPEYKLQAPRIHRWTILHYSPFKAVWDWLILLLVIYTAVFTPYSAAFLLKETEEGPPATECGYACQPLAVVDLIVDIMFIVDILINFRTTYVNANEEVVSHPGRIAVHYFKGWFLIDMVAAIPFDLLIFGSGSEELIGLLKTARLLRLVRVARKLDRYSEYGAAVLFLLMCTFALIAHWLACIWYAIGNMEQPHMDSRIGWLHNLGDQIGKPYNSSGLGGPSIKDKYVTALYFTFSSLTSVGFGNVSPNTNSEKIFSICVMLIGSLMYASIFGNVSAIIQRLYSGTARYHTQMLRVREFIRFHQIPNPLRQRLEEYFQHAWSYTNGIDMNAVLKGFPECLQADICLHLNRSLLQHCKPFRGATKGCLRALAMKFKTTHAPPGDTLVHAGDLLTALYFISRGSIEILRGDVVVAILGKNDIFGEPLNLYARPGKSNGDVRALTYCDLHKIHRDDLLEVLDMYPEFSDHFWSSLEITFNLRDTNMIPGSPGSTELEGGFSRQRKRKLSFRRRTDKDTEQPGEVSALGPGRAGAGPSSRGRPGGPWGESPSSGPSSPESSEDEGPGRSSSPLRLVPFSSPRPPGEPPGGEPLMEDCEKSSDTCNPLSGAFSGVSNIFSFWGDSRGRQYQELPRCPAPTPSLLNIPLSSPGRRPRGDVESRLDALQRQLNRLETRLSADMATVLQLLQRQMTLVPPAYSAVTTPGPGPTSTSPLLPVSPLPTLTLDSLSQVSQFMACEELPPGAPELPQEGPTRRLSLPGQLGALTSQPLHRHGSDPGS
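U2OS cells were transduced with wild-type KCNH2 virus (2.03 x 10^8 / mL) for 4 h at room temperature, then cultured overnight at 37 C. Thallium flux was read with FluxOr dye. Rate constants were normalized to DMSO controls.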
The depositor's hits bear a star; i = inactive; u = inconclusive; x = no result given; [ ] = dose if it differs, or a comment. Unless noted, the call rests on the fitted dose curve; in most records, active means well fitted curve in the direction sought with a large enough effect; inconclusive means small, poorly fitted or top-dose-only effect, or another doubt; inactive means no such curve, though single readings can be large; an effect the other way counts as inactive or inconclusive.

SMILES | GRP78 ERSR act | KCNH2 3.1 inh | RXFP1 antagonist | RXFP1 ag | PTHR1 ag | KCNH2 WT inh
O=C(c1ccc(COc2ccccc2Br)o1)N1CCN(c2ccccn2)CC1 | 3% | -11 | -22 | 6% | i | 2
Cc1cc(C(=O)Nc2nc3c(s2)CCCC3)cs1 | -2% | 12 | -3 | -2% | -29%[57.5 µM] | 8
CNC(=O)c1cc2cc(OC)ccc2n1CCN(Cc1ccccc1)Cc1ccccc1 | -5% | -75* | -15 | 5% | i | 9
Cc1ccc(C)c(C(=O)CCC(=O)Nc2ccc(F)cc2)c1 | -8% | -1 | 11 | -2% | -19% | -6
O=C(OCCN1CCCCC1)c1cc2ccccc2o1 | -6% | 10 | 4 | -2% | 9%[57.5 µM] | 2
COc1cccc(N2CCN(c3ncnc4c3[nH]c3ccc(F)cc34)CC2C)c1 (stereo unspecified) | -15% | 4 | -69* | 5% | -21%[57.5 µM] | 9
O=C(COC(=O)C1COc2ccccc2O1)NC1CCCCC1 (stereo unspecified) | -2% | 6 | -1 | x | i | -9
Cc1ccc(CNC(=O)CCS(=O)(=O)c2ccc3c(c2)NC(=O)C(C)S3)cc1 (stereo unspecified) | u | 4 | 20 | -5% | -39% | -4
COc1ccccc1NC(=S)N(Cc1ccco1)Cc1cc2cc(C)ccc2[nH]c1=O | -1% | 6 | -30 | 3% | -35% | -1
Cc1ccccc1OCCC(=O)OCC(=O)N(C)c1c(N)n(Cc2ccccc2)c(=O)[nH]c1=O | -6% | 6 | 1 | 0% | i | -5
O=C(Nc1nnc(-c2ccncc2)o1)c1cccc(N2C(=O)CCC2=O)c1 | -5% | 23 | -7 | 1% | i | 10
CN1CCN(c2ccc(NC(=O)c3ccc(-c4ccc(Br)cc4)o3)cc2)CC1 | -2% | -71* | 1 | 1% | i | 33
CCCN1CCN(C(=O)c2ccc(S(=O)(=O)N(C)c3ccccc3OC)cc2)CC1 | -4% | -2 | -6 | x | 0% | -2
CC1CCN(CCCNC(=O)c2cc3sccc3n2C)CC1 | -3% | 5 | -24 | 0% | i | 43
CS(=O)(=O)c1ncc(Cl)c(C(=O)Nc2ccc(N3CCOCC3)cc2)n1 | -13% | -10 | -14 | 0% | -31%[57.5 µM] | -13
COc1cccc(/C=N/NC(=O)c2nc(-c3ccccc3)cc(-c3ccccc3)n2)c1 | 1% | -78* | -1 | -6% | -9% | -11
CCC(C(=O)NCCCN1CCOCC1)n1c2ccccc2c2nc(=O)cc(C)n21 (stereo unspecified) | -6% | -4 | -70* | 0% | -28% | -10
CN(C)CCN(C(=O)/C=C/c1cccs1)c1nc2ccc(F)cc2s1 | -7% | u | -14 | 0% | 15% | -8
CN(CC1CCCN(CCc2cccc(C(F)(F)F)c2)C1)C(=O)c1ccco1 (stereo unspecified) | -3% | -22 | -5 | -2% | 10% | 33
CCCc1cc(C(=O)N2CCCC(Cc3cccc(Cl)c3)(C(=O)OCC)C2)n(C)n1 (stereo unspecified) | 7% | -3 | -64* | -7% | -27% | -6
C=CCn1c(SCc2ccc(Br)cc2F)nc2cc(C(=O)O)ccc2c1=O | 1% | 7 | -18 | 0% | -14% | 4
COc1cc(C(=O)NCC2CCCN2S(=O)(=O)c2cccs2)cc(OC)c1OC (stereo unspecified) | 1% | -1 | -82* | 1% | i | -3
Cc1ccc(/C=C/C(=O)NCCCN2CCN(CCCNC(=O)/C=C/c3ccc(C)o3)CC2)o1 | -4% | -76* | 24 | 1% | -16% | -2
COc1ccc(CN2CCN(Cc3c[nH]c4ccccc34)CC2)c(OC)c1 | -3% | -102* | 5 | x | i | 36
COCCOC(=O)C(C#N)c1nc2ccccc2nc1N1CCN(Cc2ccccc2)CC1 (stereo unspecified) | 7% | -88* | -11 | -1% | -26%[57.5 µM] | -11
SMILES | GRP78 ERSR act | KCNH2 3.1 inh | RXFP1 antagonist | RXFP1 ag | PTHR1 ag | KCNH2 WT inh
COc1ccc(/C=N/NC(=O)c2cccnc2)cc1COc1ccc([N+](=O)[O-])cc1 | -2% | -4 | -85* | 1% | -20% | 10
CC(=O)Nc1ccc(Sc2ncccc2C(=O)Nc2ccc(OC(F)(F)F)cc2)cn1 | 13% | -86* | -13 | 0% | i | 1
Cc1ccc(C(=O)N/C(=C\c2ccc(Cl)cc2)C(=O)NCCN2CCOCC2)cc1 | -6% | u | -10 | 3% | -12% | -93*
COc1ccc(NC(=O)c2ccc(-c3ccccc3)cc2)cc1NS(=O)(=O)c1ccc(F)cc1 | 3% | -77* | 19 | 3% | -22% | -2
Cc1cc(NC(=O)CSc2nc(-c3ccccc3)c(C#N)c(=O)[nH]2)no1 | -2% | 16 | 0 | u | i | -10
Clc1ccc(-c2nnc(CCc3ccccc3)o2)c(Cl)c1 | 8% | -8 | -8 | 1% | -4% | -18
COc1ccc(OCC(=O)NC(=S)Nc2ccc3c4c(cccc24)CC3)cc1 | -4% | x | 13 | 20µM* | -22% | -10
CC1CCCC(NCC(O)COC(c2ccc(F)cc2)c2ccc(F)cc2)C1C (stereo unspecified) | -17% | -48 | -69* | -1% | i | -7
CCC1CN(C(=O)N2CCC(C(=O)NCCc3ccccc3Cl)CC2)c2cc(C)ccc2O1 (stereo unspecified) | -8% | x | -87* | 3% | -95% | x
CCOC(=O)COc1ccc2ccccc2c1/C=C/[N+](=O)[O-] | -14% | -11 | u | 2% | -45% | 8
COc1ccccc1C(=O)Nc1ccnn1C1CCN(CCCC2CCCC2)CC1 | -2% | -114* | -29 | 0% | i | -143*
O=C(CCCSc1nc2ccccc2[nH]1)N1CCN(c2ccc([N+](=O)[O-])cc2)CC1 | -3% | -116* | 3 | -2% | -19%[57.5 µM] | -105*
CCN(CC)S(=O)(=O)c1cccc(NC(=O)COC(=O)c2[nH]c(C)c(C(C)=O)c2C)c1 | -5% | 0 | 1 | x | -5% | 3
CCN(CC)C1=N/C(=C\c2ccco2)C(=O)N1c1ccccc1 | -3% | 2 | -23 | 4% | -22% | -82*
